Measured values from PubChem BioAssay (NCI).
Compounds without any hit were thinned out: in the full panel of roughly 79,000, 15% have a hit. No stated cut-off is given here; in the data, active means growth inhibition above about 70%; inactive means the rest.

How the values were obtained:
[1] = NCI Yeast Anticancer Drug Screen. Data for the rad50 strain (AID 155);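 further: 0% = growth of vehicle-only cultures of the same strain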; settings: S. cerevisiae rad50 strain growth inhibition; at 50.0 µM; active compounds read high
In short: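 A DNA repair-deficient yeast mutant serves as the test organism; compound-induced growth inhibition is calculated against vehicle-treated cells.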

[2] = NCI Yeast Anticancer Drug Screen. Data for the mec2-1 strain (AID 157); settings: S. cerevisiae mec2-1 strain, at 50.0 µM, active compounds read high
In short: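 Mutant yeast (mec2-1) grown with compound; growth inhibition relative to vehicle control reported.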

[3] = NCI Yeast Anticancer Drug Screen. Data for the sgs1 mgt1 strain (AID 161);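 further: 0% = growth of cultures given vehicle only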; settings: S. cerevisiae sgs1 mgt1 strain, at 50.0 µM, active compounds read high
In short: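 Compounds are added to genetically altered yeast, and growth is compared with cultures given vehicle alone to give percent inhibition.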

[4] = NCI Yeast Anticancer Drug Screen. Data for the cln2 rad14 strain (AID 165);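 further: 0% = growth equal to vehicle treated cultures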; settings: S. cerevisiae cln2 rad14 strain, at 50.0 µM, active compounds read high
In short: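 Readout is yeast growth inhibition versus vehicle-treated controls, using a strain with cln2 and rad14 alterations exposed to compound.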

[5] = NCI Yeast Anticancer Drug Screen. Data for the bub3 strain (AID 167); settings: S. cerevisiae bub3 mutant strain, at 50.0 µM, active compounds read high
In short: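 Inhibition values come from growth of compound-treated mutant yeast normalised to vehicle-treated controls.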

[6] = NCI Yeast Anticancer Drug Screen. Data for the mlh1 rad18 strain (AID 175); settings: S. cerevisiae mlh1 rad18 strain growth inhibition; at 50.0 µM; active compounds read high
In short: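 Genetically defined yeast (DNA repair-deficient) exposed to compounds; growth inhibition determined relative to vehicle.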

Measured: growth inhibition

CSc1ncc(C=O)n1Cc1ccccc1
inactive: [1] -4.35% | [2] 6.7% | [3] 0.3% | [4] -34.5% | [5] 2.15% | [6] 5.6%

COC(=O)C1=NOC(Cc2ccccc2)C1 (stereo not drawn)
inactive: [1] 10.3% | [2] 6.95% | [3] 0.15% | [4] -35.4% | [5] 6.45% | [6] -4.85%

CCOC(=O)C1=CC(=O)CC(C)(C)O1
inactive: [1] -2.6% | [2] 7.55% | [3] -1.65% | [4] -5.75% | [5] -0.8% | [6] 1.95%

Nc1ccc2ccc(NS(=O)(=O)N3CCCCC3)cc2c1
inactive: [1] 31.8% | [2] 46.9% | [3] 43.1% | [4] 52.6% | [5] 18.5% | [6] 50.9%

Cc1cc2c(=O)cc(-c3ccccc3Cl)oc2c(C(=O)O)c1C
inactive: [1] -3.1% | [2] -10.3% | [3] -4.45% | [4] 8.2% | [5] -2.75% | [6] -18.6%

COc1cc2c(cc1C(CC(C)=O)c1cc(OC)c(OC)c(OC)c1)OCO2 (stereo not drawn)
inactive: [1] -11.6% | [2] -10.2% | [3] -12% | [4] -5.3% | [5] 11% | [6] -6.15%

c1ccc([P+](CC[P+](c2ccccc2)(c2ccccc2)c2ccccc2)(c2ccccc2)c2ccccc2)cc1
inactive: [1] -11.7% | [2] -15.6% | [3] -1.45% | [4] -31.8% | [5] -12.4% | [6] -16.4%

COc1cc2cnc3c4ccccc4ccc3c2cc1OC
inactive: [1] -48.5% | [2] -18.1% | [3] -1.7% | [4] 4.2% | [5] -2.85% | [6] -9.3%

CCOc1ccc(N(O)C(C)=O)cc1
inactive: [1] 1.9% | [2] -10.4% | [3] 3% | [4] -43.4% | [5] -8.75% | [6] 0%

CN(CCN(C)C(=O)CCOS(C)(=O)=O)C(=O)CCOS(C)(=O)=O
inactive: [1] -3.95% | [2] -3.05% | [3] -18.4% | [4] 0% | [5] -25.6% | [6] -51.5%

CC(C)(C)c1cc(C[N+](C)(C)[O-])c(O)c(-c2ccccc2)c1
inactive: [1] -0.65% | [2] -26.2% | [3] 2.05% | [4] -19.2% | [5] 6.35% | [6] -13.6%

COC(=O)C(N)Cc1ccc(O)c(O)c1 (stereo not drawn)
inactive: [1] 20.1% | [2] 4.7% | [3] 8.1% | [4] 10.8% | [5] 22.9% | [6] 48.5%

Cc1cc(Cl)c2c(c1)C(=O)C(C)C2.[Cu+2] (stereo not drawn)
inactive: [1] -13.1% | [2] -10.2% | [3] -18.8% | [4] -26.4% | [5] -6.65% | [6] -6.2%

CN1c2ccccc2S(=O)(=O)n2c(COc3ccc(Cl)cc3)nnc21
inactive: [1] -3.4% | [2] 4.15% | [3] 2.5% | [4] 12% | [5] 3.05% | [6] 2.6%

COc1ccc(Cl)cc1C(O)CN1CCCCC1 (stereo not drawn)
inactive: [1] -8.35% | [2] -11.9% | [3] -11.2% | [4] -37.5% | [5] 0.45% | [6] -6.3%

COc1cc(/C=C2/C(=O)N(C(=O)c3ccc(Cl)cc3)N=C2C)cc(OC)c1OC
inactive: [1] 10% | [2] -5.75% | [3] 2.95% | [4] -48.1% | [5] 24.6% | [6] 39%

N/C(=C\C(=O)c1ccccc1)C(=O)c1ccccc1
inactive: [1] 5.7% | [2] 4.65% | [3] -15.5% | [4] -10.7% | [5] 0.65% | [6] -1.55%

COc1ccc(-c2cn3c([nH]c(=O)c4cc(Br)ccc43)c2C#N)cc1
inactive: [1] 5.55% | [2] -5.3% | [3] -3.7% | [4] -5.25% | [5] 2.2% | [6] 16.1%

NC(=O)C(Cc1ccccc1)NC(=O)C1CCCN1 (stereo not drawn)
inactive: [1] 4.2% | [2] 1.35% | [3] 2.5% | [4] -33.9% | [5] -6.1% | [6] 24.6%

c1ccc(N=C(C(=Nc2ccccc2)c2ccccc2)c2ccccc2)cc1
inactive: [1] 4.7% | [2] 13.6% | [3] 3.65% | [4] -67.8% | [5] 4.65% | [6] -9.05%

COC(=O)CCC(=O)O
inactive: [1] 8.6% | [2] -0.1% | [3] 11.2% | [4] -8.05% | [5] -2.05% | [6] 43.4%

Cc1cccc(Cl)c1N
inactive: [1] -5.55% | [2] -7.95% | [3] 6.9% | [4] 3.15% | [5] -2.4% | [6] -3.15%

COC1(C)CNc2ccccc2C(=O)N1 (stereo not drawn)
inactive: [1] 6.65% | [2] -7.4% | [3] 22.9% | [4] 19.1% | [5] 23.1% | [6] 6.55%

O=S(=O)(N1CCCCC1)N1CCCCC1
inactive: [1] 2.3% | [2] -0.85% | [3] 0.85% | [4] 8.85% | [5] 10.2% | [6] -2.4%

N#CC(NCCCNC(C#N)c1ccccc1)c1ccccc1 (stereo not drawn)
inactive: [1] -1% | [2] 5.05% | [3] -4.6% | [4] -23.7% | [5] -3.9% | [6] -18.4%

N#CCCNC(CC(=O)O)C(=O)O (stereo not drawn)
inactive: [1] 10.7% | [2] 1.55% | [3] 14.4% | [4] -13.2% | [5] 0.5% | [6] -4.85%

CN1CCCN(C(=O)N(c2ccccc2)c2ccccc2)CC1
inactive: [1] -19.3% | [2] -12.8% | [3] 7.45% | [4] -3.6% | [5] -5.65% | [6] 7.4%

CC(C)(C)C(C)(C)CC(N)=O
inactive: [1] 7.25% | [2] -15.7% | [3] -4.3% | [4] -3.6% | [5] 10.9% | [6] -9.1%

CSc1ccc(NC(=O)Nc2ccc(Nc3ccccc3)cc2)cc1
inactive: [1] -0.95% | [2] 29.8% | [3] 15.1% | [4] -11.9% | [5] 14.2% | [6] 23.3%

CC(=O)NCC(OC(C)=O)c1ccc2c(c1)[nH]c1ccccc12 (stereo not drawn)
inactive: [1] 17.1% | [2] -6.5% | [3] -3.3% | [4] 10.1% | [5] 11.2% | [6] 31.2%

CCCCNCC1COc2cccc(OCC)c2O1 (stereo not drawn)
inactive: [1] 17.1% | [2] -0.1% | [3] -2% | [4] 9.7% | [5] -6.75% | [6] 4%

CC(=O)OCC1OC(n2ccc(=O)[nH]c2=O)CC1N=[N+]=[N-] (stereo not drawn)
inactive: [1] -25.1% | [2] 8.7% | [3] 1.05% | [4] -48.3% | [5] 13.3% | [6] 0.35%

Nc1nc(SCc2ccc(F)cc2)c2[nH]cnc2n1
inactive: [1] 16.8% | [2] 9.35% | [3] 12.6% | [4] -8.8% | [5] 12.8% | [6] -21.9%

CCOC(=O)Cn1c(=O)n(C)c(=O)c2[nH]cnc21
inactive: [1] 28.7% | [2] -27.1% | [3] 17.4% | [4] 15.1% | [5] 22.5% | [6] 28.5%

CCOC(=O)C(Nc1cc([N+](=O)[O-])ccc1C(=O)N1CCCCC1)(C(=O)OCC)N1CCCCC1
inactive: [1] 4.6% | [2] 12.8% | [3] 13.8% | [4] 3.8% | [5] 0.2% | [6] 15%

FC(F)(F)c1ccc(C(Nc2nncs2)Nc2nncs2)cc1
inactive: [1] -6.9% | [2] -6.7% | [3] -4.5% | [4] -8.35% | [5] 7.6% | [6] 0.75%

O=C(Cc1n[nH]c(=S)nc1CC(=O)c1ccccc1)c1ccccc1
inactive: [1] -2.05% | [2] 0.85% | [3] 5.2% | [4] -17.5% | [5] -27.9% | [6] 7.4%

CC1=C(CN(CC(=O)O)CC(=O)O)C(=O)C(C(C)C)=C/C1=C(\c1ccccc1S(=O)(=O)O)c1cc(C(C)C)c(O)c(CN(CC(=O)O)CC(=O)O)c1C
inactive: [1] -3.55% | [2] -24.8% | [3] 11.4% | [4] 4.2% | [5] 0.75% | [6] -8.7%

CCOP(C)(=O)/C(Cc1ccc(OC)c(OC)c1)=N\O (stereo not drawn)
inactive: [1] -21.4% | [2] -22.8% | [3] -14.8% | [4] 10.4% | [6] -17.2%

O=[N+]([O-])c1cc(C(F)(F)F)ccc1S(=O)(=O)c1ccccc1
inactive: [1] 40.4% | [2] 8.5% | [3] 8.7% | [4] 13.7% | [6] 17.6%

O=C1C2=C(Nc3cc(Cl)ccc3N2)OC1c1c[nH]c2ccc(COc3ccccc3)cc12 (stereo not drawn)
inactive: [1] -22.4% | [2] 6.6% | [3] -1.55% | [4] 30.4% | [6] -4.1%

CCOC(=O)C(NC(C)=O)C(=O)OCC
inactive: [1] -3.4% | [2] 10.2% | [3] 3.5% | [4] -12.6% | [6] -16.4%
